AMA1-RON2 inh: inhibitors of Plasmodium falciparum AMA1-RON2 interaction | AlphaScreen AMA1-biotinylated RON2 peptide binding | Potency, µM (series often up to 58.2 µM), without a hit: at the top dose activity change, negative = inhibition, actives largely listed as inhibitors | 360,000 tested, 0.2% active;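 note: 0% = vehicle wells and -100% = peptide control; nearly all actives have a fitted effect of over 45% in size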
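AMA1 (3D7) with his tag at 25 nM final met compounds first, then biotinylated RON2 peptide at 25 nM; detection used donor plus acceptor beads, 10 µg/mL apiece, read by AlphaScreen after 30 min at room temperature.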
Pf growth 48h: P. falciparum growth inhibition at 48 hours (one generation); P. falciparum luciferase growth in erythrocytes, 48 h; Potency, µM (series often up to 28.7 µM), for the others: at the top dose activity change, negative = inhibition, hits mostly inhibitors; 310,000 tested, 5.9% active
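In quantitative HTS format, infected erythrocytes bearing luciferase-reporter parasites were treated for a single generation at 37 C. Luminescence after adding detection reagent served as the growth measure.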
Pf growth 96h: inhibits malaria parasite growth, 96 h; P. falciparum luciferase reporter growth, 96 h; Potency, µM (series often up to 28.7 µM), for the others: at the highest dose activity change, negative = inhibition, hits mostly inhibitors; 320,000 tested, 6.9% active; AID 504834
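Delayed-death screen, second-generation endpoint: infected erythrocytes, 2% hematocrit, 0.05% parasitemia final; 96 hours at 37 C, 5% CO2; luciferase detection reagent; luminescence decrease equals reduced growth.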
HCV inh: HCV inhibition. 340,000 tested, 3.4% active. Potency, µM (series often up to 41.8 µM), without a hit: at the highest dose activity change, negative = inhibition, hits mostly inhibitors. AID 651820. Huh7.5.1 HCVcc-Cre infection, luciferase reporter, 44 h
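Cells (1,000/well) were plated 4 h before compound, then infected with HCVcc-Cre virus (~0.5 moi). After 44 h further culture, infection was read as luciferase luminescence following a 15 min substrate incubation at room temperature.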
The depositor's hits bear a star; ? = inconclusive; · = no result shown; ! = a repeat was not active; [ ] = another dose, or the depositor's remark. The list is not random: actives were taken first. Their share in the collection is about 11%. Calls come from the whole dose curve; as a rule, active = well fitted curve in the direction sought with a large enough effect; inconclusive = small, poorly fitted or top-dose-only effect, or another doubt; inactive = no such curve, though single readings can be large; an effect the other way counts as inactive or inconclusive. Unless noted, % is set by controls: 0 for no effect and ±100 for the full control effect; potency is the fitted concentration of half-maximal effect.

SMILES	AMA1-RON2 inh	Pf growth 48h	Pf growth 96h	HCV inh
COc1ccccc1N(C)S(=O)(=O)c1ccc(C)c(C(=O)NCc2ccccn2)c1	47%	10µM*	?	5%
CC(=O)Nc1cccc(NC(=O)CCNC(=O)c2ccccc2)c1	-5%	1%[0.00184 µM]	9%	3.2µM*
O=C(CSc1nnc(CNC(=O)c2c(F)cccc2Cl)o1)Nc1ccccc1	4%	18%	77%	-18%
CCCC(C(=O)Nc1ccc(S(=O)(=O)N2CCOCC2)cc1)c1ccccc1 (stereo unspecified)	-5%	13µM*	9.3µM*	10%
CCOCCn1ccc2c(OCC(=O)NCc3ccccc3)cccc2c1=O	-10%	?	-23%	17%
CC(=O)N1CCN(c2ccc(OC[C@@H]3CO[C@@](Cn4ccnc4)(c4ccc(Cl)cc4Cl)O3)cc2)CC1	·	?	11µM*	·
Cc1cc(C)nc(SCC(=O)N/N=C/c2cc(C)n(-c3ccccc3C)c2C)n1	19%	5.2µM*	?	17%
COc1ccc(C(C)=O)cc1COC(=O)c1ccc(OCc2c(C)noc2C)cc1	8%	?	8.3µM*	?
C=CCn1nc(C(=O)N2CCOCC2)cc1-c1sc(NC(=O)c2ccccc2)nc1C	9%	·	·	·
Nc1ccccc1N=Cc1ccc(-c2cccc(Cl)c2)o1	1%	10µM*	?	10µM*
O=c1c2ccccc2nc2c3ccccc3c(NCCN3CCOCC3)nn12	·	0%	10%[5.75 µM]	·
O=C(N/N=C/c1ccoc1)c1cccc([N+](=O)[O-])c1	49%	18%	12%	14%
Cc1cccnc1NC(=O)CNC(=O)COc1ccccc1	10%	18%	26%	16%
O=S(=O)(c1ccccc1)N1N=C(c2cccs2)CC1c1ccc(F)cc1 (stereo unspecified)	-15%	?	9.3µM*	?
COC(=O)c1sc2nc(SCc3cccc(Cl)c3)n(N)c(=O)c2c1C	18%	0%	9.3µM*	?
CC1CCC2(CC1)NC(=O)N(CC(=O)N1CCN(S(=O)(=O)c3ccccc3)CC1)C2=O (stereo unspecified)	19%	3%	-4%	15%
COc1ccc(C(=O)N[C@H](C(=O)Nc2ccc(S(=O)(=O)N3CCOCC3)cc2)C(C)C)cc1	16%	?	?	-6%
Cc1ccccc1Cn1ccc(NC(=O)c2cnn3c(C(F)(F)F)cc(-c4ccco4)nc23)n1	-5%	?	-3%	?
O=C(CCCCCn1c(=S)[nH]c2ccccc2c1=O)N1CCC2(CC1)OCCO2	43%	8.3µM*	15%	-5%
CCOC(=O)c1c(CN2CCOCC2)n(-c2ccccc2)c2cc(Br)c(OC)cc12	-12%	?	·	?
CCCCC1=CC2=CC(=O)C(C)(OC(=O)CC)C(=O)C2=CN1CCc1ccc(Br)cc1 (stereo unspecified)	-10%	9.3µM*	?	-20%
CS(=O)(=O)c1sc(C(=O)NC(=O)Nc2cccc(C(F)(F)F)c2)c2c1C=CCC2	10%	2.3µM*	14%	5%
COc1cc([N+](=O)[O-])ccc1NC(=S)Nc1cccc(C(=O)O)c1	-4%	-10%	1.5µM*	?
O=C(C1CCCN(S(=O)(=O)c2cccc3nsnc23)C1)N1CC=C(c2ccccc2)CC1 (stereo unspecified)	-12%	?	41%	13µM*
OCC1(Cc2ccccc2F)CCCN(CC2CCCCC2)C1 (stereo unspecified)	0%	-3%	?	?
SMILES	AMA1-RON2 inh	Pf growth 48h	Pf growth 96h	HCV inh
C/C(=N\NS(=O)(=O)c1cccc([N+](=O)[O-])c1)c1cccnc1	22%	-2%	100%[5.75 µM]	20%
CCN(CC)c1ccc(CNCCc2ccccc2F)cc1	?	-11%	9.3µM*	?
COc1nnc(OC)c2ccccc12	4%	-6%	0.47µM*	?
CCOC(=O)N1CCc2c(sc3c2c(=O)n(Cc2ccccc2)c(=O)n3CC(=O)NCC2CCCO2)C1 (stereo unspecified)	-7%	5.9µM*	?	11%
COc1ccc(CCNC(=O)CSc2cn(Cc3cccc(C)c3)c3ccccc23)cc1OC	-3%	?	9.3µM*	10µM*
O=c1c2c(-c3ccccc3)csc2nc2c3ccccc3c(NCCN3CCOCC3)nn12	-13%	3.3µM*	1.2µM*	?
Cc1cccc(NC(=O)CN(c2ccc(C(C)C)cc2)S(=O)(=O)c2c(C)nn(C)c2C)n1	3%	·	2.9µM*	?
CCOC(=O)NN1C(=O)c2ccccc2NC12CCCC2	6%	8%	?	-2%
O=C(Nc1ccc(N2CCN(C(=O)c3ccccc3)CC2)c(Cl)c1)c1ccc(Br)o1	11%	10µM*	60%	?
Cc1ccc(O)c(C(=O)c2cc(C#N)c(=O)n(-c3c(C)n(C)n(-c4ccccc4)c3=O)c2)c1	17%	-1%	-12%	12%
CCCc1cc(=O)oc2cc(C)c3c(C)coc3c12	-3%	14%	-11%	10µM*
Cn1c(=O)c2[nH]c(C(O)c3ccc(Cl)cc3)nc2n(C)c1=O (stereo unspecified)	-4%	·	·	?
Cc1ccc(C(=O)NNC(=O)c2n[nH]c(=O)c3ccccc23)cc1C	24%	33%	95%	-3%
Cc1cc(C(=O)CSc2nnc(-c3ccc(F)cc3)o2)c(C)n1CC1COc2ccccc2O1 (stereo unspecified)	-3%	?	?	-19%
C/C(=N\NC(=O)CSc1ncccn1)c1ccc2c(c1)OCCO2	16%	27%	?	13%
Cc1nc(SCCCSc2n[nH]c(C)n2)n[nH]1	0%	-1%	·	13%
CC(C)(C)c1ccc(/C=C/C(=O)N2CCc3ccccc3C2)cc1	0%	0.93µM*	0.74µM*	-11%
CN(C)c1ccc(-c2nn3c(-c4ccccc4Cl)nnc3s2)cc1	49%	?	·	?
CC(OC(=O)c1cccc(-n2cnnn2)c1)C(=O)Nc1cccc(Cl)c1 (stereo unspecified)	19%	-14%	7%	8.9µM*
CCOCCCNC(=S)N1CCCN(c2nc3cc(C)cc(C)c3cc2C#N)CC1	17%	?	0%	11µM*
CC(C)n1nc(C(=O)Nc2nc3ccccc3[nH]2)c2ccccc2c1=O	62%	-5%	?	?
COc1ccc(C(=O)Cn2nnc(-c3ccccc3NC(=O)C3CC3)n2)cc1	-11%	12µM*	?	-13%
Cc1ccc(OCC(=O)Oc2c(C)cccc2C)cc1	23%	7%	0.33µM*	7%
Cc1nc(-c2ccc3c(c2)OCO3)cs1	2%	44%	127%	-3%
Cc1cc(C(=O)CSc2nnc(-c3ccco3)o2)c(C)n1CC1COc2ccccc2O1 (stereo unspecified)	-5%	10µM*	4.7µM*	?
COCCNC(=O)c1cccc2c(-c3ccnn3C)coc12	-4%	·	·	·
Cn1c(=O)[nH]c(=O)c2c1nc(N1CCCCCC1)n2CCSc1nc2ccccc2o1	8%	31%	34%	14%
COc1ccc(-c2cc(-c3nnc(COC(=O)CC4CC5CCC4C5)o3)c3ccccc3n2)cc1OC (stereo unspecified)	157%	9.3µM*	0%	-17%

Compound activity as filed in PubChem.
